Anaer choline gr: choline-fed anaerobic bacterial growth inhibition; Gram-negative bacterium anaerobic choline minimal medium, absorbance growth; active compounds read low; calls only; 55,000 tested, 0.2% active; call rule not given here
Numbers without * were called inactive; ! = repeats disagree. This is one part of a sample in which hits are shown more often than they occur.

`Cc1cccc(NS(=O)(=O)c2c(C)sc(C)c2-c2cc(C(F)(F)F)on2)c1` gave Anaer choline gr inactive.
`CC1CCN(C(=O)CN2C(=O)C(C)(C)c3ccccc32)CC1` gave Anaer choline gr inactive.
For O=C(CC1CCCC1)N1CCN(Cc2noc(-c3ccccc3)n2)CC1 the results were Anaer choline gr inactive.
O=C(Nc1ccc(F)c(F)c1)C1Nc2cc(F)ccc2S(=O)(=O)N1 (configuration not stated) was read as Anaer choline gr inactive.
`COc1ccc(Cl)cc1NC1=C(C(N)=O)S(=O)(=O)c2ccccc21` gave Anaer choline gr inactive.
Screening O=c1[nH]cnc2c1ncn2C1O[C@H](CO)[C@@H](O)[C@H]1O (some centres not stated) returned Anaer choline gr inactive.
For O=S(=O)(c1ccccc1)N1CCCC1c1ccc(Cl)cc1 (configuration not stated) the results were Anaer choline gr inactive.
For Cn1cc(S(=O)(=O)N2CCCCC2)cc1C(=O)Nc1ccc(F)c(Cl)c1 the results were Anaer choline gr inactive.
`COc1ccc(C2Nc3ccccc3-n3cc4c(=O)n(C)c(=O)n(C)c4c32)c(OC)c1` (configuration not stated) gave Anaer choline gr active.
Screening Cn1cc(-c2nc(-c3ccc(Cl)cc3)no2)c(=O)c2cc(F)c(N3CCCCC3)cc21 returned Anaer choline gr inactive.
CS(=O)(=O)Nc1ccc(C2(C(=O)N3CCC4(CC3)OCCO4)CCCCC2)cc1 was read as Anaer choline gr inactive.
For COC(=O)[C@@H](N)CSC/C=C(\C)CC/C=C(\C)CCC=C(C)C the results were Anaer choline gr inactive.
NC(N)=N/N=C/c1c(Cl)cccc1Cl was read as Anaer choline gr active!.
For Cc1nc(-c2ccc(C(=O)Nc3cc(Cl)ccc3C)cc2)no1 the results were Anaer choline gr inactive.
For O=S(=O)(Nc1ccccc1-c1ccc2ccccc2n1)c1ccc(F)cc1F the results were Anaer choline gr inactive.
Cc1ccc(C2Nc3ccccc3-n3cc4c(=O)n(C)c(=O)n(C)c4c32)c(O)c1 (configuration not stated) was read as Anaer choline gr active.
For CCn1c2c(c(SCc3ccccc3C)nc1=O)CCC2 the results were Anaer choline gr inactive.
CCc1cc(Cl)c(OC)c(C(=O)NC[C@@H]2CCCN2CC)c1O was read as Anaer choline gr active!.
For COc1cccc(NC(=O)CCc2c(-c3ccc(F)cc3)nc3ccccn23)c1 the results were Anaer choline gr inactive.
For CN(CCNc1ncnc2onc(-c3cccc(Cl)c3)c12)C1CCCCC1 the results were Anaer choline gr active.
Cn1cnc(S(=O)(=O)Nc2ccc(-c3nc4ccccc4[nH]3)cc2)c1 was read as Anaer choline gr inactive.
CC1CCCN(c2ccc(NC(=O)C3CCC3)c(C(=O)O)c2)C1 (configuration not stated) was read as Anaer choline gr inactive.
Nc1nc(Cl)nc2c1ncn2[C@H]1C[C@H](O)[C@@H](CO)O1 was read as Anaer choline gr inactive.
`CCCCOC(=O)c1ccc(NC(=O)C2=Cc3ccc(C)cc3OC=C2)cc1` gave Anaer choline gr inactive.
`O=C1CCSc2ccc(S(=O)(=O)NCc3ccccn3)cc2N1` gave Anaer choline gr inactive.
`Cc1sc2cc(C(=O)N3CCC4(CC3)OCCO4)[nH]c2c1CN1CCCCC1` gave Anaer choline gr inactive.
Screening O=C(NC1CCCCC1)c1cccc(NC(=O)c2nsc3ccccc23)c1 returned Anaer choline gr inactive.
CCOC(=O)c1oc2ccc(S(=O)(=O)N3CCCC3c3cc(C)on3)cc2c1C (configuration not stated) was read as Anaer choline gr inactive.
O=C(c1ccccc1-c1ocnc1C(=O)N1CCN(c2ccc(Cl)cc2)CC1)N1CCCCC1 was read as Anaer choline gr inactive.
For CCN1CCN(CCNc2nc(C3CC3)nc3c2CCC3)CC1 the results were Anaer choline gr active.
CC(=O)Nc1ccc(-c2cc(C(=O)NC3CC3)c3cc(C)ccc3n2)cc1 was read as Anaer choline gr inactive.
For Cn1nc(C(=O)NCCC2=CCCCC2)c2c1-c1ccccc1OC2 the results were Anaer choline gr inactive.
For Cc1cc(=O)c2cccc(C(=O)Nc3ccccc3)c2[nH]1 the results were Anaer choline gr inactive.
Screening Oc1ccc(C2NCCc3c2[nH]c2ccc(Cl)cc32)cc1 (configuration not stated) returned Anaer choline gr active.
`COc1ccc(C2NCCc3c2[nH]c2ccccc32)cc1O` (configuration not stated) gave Anaer choline gr inactive.
CCN(CC)CCCCN1c2ccccc2Oc2ccc(Cl)cc21 was read as Anaer choline gr active.
Screening O=C(c1ccc(NC2CCCC2)nn1)N1CCc2ccccc21 returned Anaer choline gr inactive.
For Cc1noc(/C=C/c2ccc(S(=O)(=O)N3CCCCC3)s2)c1NC(=O)C1CC1 the results were Anaer choline gr inactive.
For O=C(Nc1ccc(Cl)cc1)c1ccc(CN2C(=O)CCn3nccc32)cc1 the results were Anaer choline gr inactive.
COc1cccc(-n2c(C)cc(CN)c2C)c1 was read as Anaer choline gr inactive.
Screening Cc1nc(N2CCCC2)c2c(C)c(C(=O)N3CCOCC3)sc2n1 returned Anaer choline gr inactive.
O=c1onc2n1-c1cc(Br)ccc1OC2 was read as Anaer choline gr active.
Cn1cc2c(n1)c(=O)n(Cc1ccc(F)cc1)c1nn(Cc3ccc(F)cc3)c(=O)n21 was read as Anaer choline gr inactive.
Screening Cn1c(=O)c2cn3c(c2n(C)c1=O)C(c1ccc(O)c(O)c1)Nc1ccccc1-3 (configuration not stated) returned Anaer choline gr inactive.
`CCN1CCN(C2(CNC(=O)C(C)C)CCCCC2)CC1` gave Anaer choline gr inactive.
Screening CSc1ccc2c(c1)N(CCC1CCCCN1C)c1ccccc1S2 (configuration not stated) returned Anaer choline gr inactive.
`O=[N+]([O-])c1ccc2c(c1)S(=O)(=O)C=C2` gave Anaer choline gr active!.
COc1ccc2cc(C(=O)N3CCCN(c4ccc(=O)n(-c5ccccc5)n4)CC3)[nH]c2c1 was read as Anaer choline gr inactive.
For CC(C)NC(=O)Cn1cnc2nc(N3CCCC(C(=O)NC4CC4)C3)sc2c1=O (configuration not stated) the results were Anaer choline gr inactive.
COc1cc(CC2C(=O)Nc3ccccc32)cc(Cl)c1OC (configuration not stated) was read as Anaer choline gr inactive.
For COc1ccc(OCC(=O)N2CCN(C(=O)c3cc4cc(OC)ccc4[nH]3)CC2)cc1 the results were Anaer choline gr inactive.
CC(=O)NNC(=O)N1Cc2ccccc2Oc2ccc(Cl)cc21 was read as Anaer choline gr inactive.
`CCOc1cccc(C2Nc3ccccc3-n3cc4c(=O)n(C)c(=O)n(C)c4c32)c1O` (configuration not stated) gave Anaer choline gr inactive.
